{"source": "paper PMC5540273", "about": "(PLoS ONE, 2017);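 note: KINOMEscan kinase panel screen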"}
{"tested_on": "T1, JNK1", "T1 construct": "gene MAPK8", "conditions": "concentration: 1 μM, replicates: in singlicate; n = 1", "units": {"%Inh": "%"}}
{"molecule": "Nc1nc(-c2cccnc2)c(-c2ccnc3ccccc23)s1", "note": "[GW684083]", "%Inh": 23}
{"molecule": "Cl.c1ccc(Cn2ncc3cc(Nc4ncnc5ccccc45)ccc32)cc1", "note": "[GW273749]", "%Inh": 5}
{"molecule": "O=C(NCCCN1CCCC1=O)c1cnc(NCc2cc(Cl)ccc2Cl)nc1NC1CCNCC1", "%Inh": 0}
{"molecule": "Cc1ccc(O)cc1Nc1cc(C(F)(F)F)nc2ccc(-c3ccncc3)cc12", "note": "[GW630823]", "%Inh": 0}
{"molecule": "C[C@@H]1CCN(C(=O)CO)C[C@@H]1N(C)c1ncnc2[nH]ccc12", "%Inh": 19}
{"molecule": "COc1ccc(NC(=O)Nc2ccc(C)c(-c3ccc(C(=O)Nc4ccncc4)cc3)c2)cc1", "note": "[GSK1398475]", "%Inh": 5}
{"molecule": "O=c1cc(N2CCOCC2)nc2n(Cc3cccc(Cl)c3)ccn12", "note": "[GSK2296823]", "%Inh": 21}
{"molecule": "CC(C)N1CCC(n2cnc(-c3ccc(F)cc3)c2-c2ccnc(N)n2)CC1", "note": "[SB-223132]", "%Inh": 23}
{"molecule": "Clc1cccc(-c2nc(Nc3ccncc3)c3ccccc3n2)c1", "note": "[GW873004]", "%Inh": 0}
{"molecule": "COC(=O)c1c(-c2ccccc2)c2cc(Cl)ccc2c(=O)n1Cc1ccc(S(C)(=O)=O)cc1", "%Inh": 98.8}
{"molecule": "Oc1ccc2ncnc(Nc3ccc(OCc4ccccc4)cc3)c2c1", "note": "[GI262866]", "%Inh": 0}
{"molecule": "COc1cc2c(Nc3cccc(NC(=O)c4ccccc4)c3)ncnc2cc1OCCCN1CCOCC1", "note": "[GSK223810]", "%Inh": 34}
{"molecule": "CCc1nc(-c2cccc(C)c2)c(-c2ccnc(NC(=O)c3ccccc3)c2)s1", "%Inh": 53}
{"molecule": "Clc1ccc(-c2cc(-c3c[nH]nc3-c3ccccn3)ccn2)cc1", "note": "[GW681251]", "%Inh": 35}
{"molecule": "Nc1nc(-c2ccc3c(N)n[nH]c3c2)cc(N2CCC[C@@H](C(=O)Nc3ccccc3)C2)n1.O=C(O)C(F)(F)F.O=C(O)C(F)(F)F", "note": "[GSK2288359]", "%Inh": 0}
{"molecule": "CCn1c(-c2ccncc2)nc2cnccc21", "note": "[SB-735216]", "%Inh": 23}
{"molecule": "Cn1ccc2ncnc(Nc3ccc(Oc4cccc(Cl)c4)c(Cl)c3)c21", "%Inh": 8}
{"molecule": "Fc1ccc(-c2ncn(CCCNCc3ccccc3)c2-c2ccncc2)cc1", "%Inh": 34}
{"molecule": "CC(C)(C)OC(=O)NC1CCCN(c2cc(-c3ccc4c(N)n[nH]c4c3)nc(N)n2)C1", "note": "(stereo not drawn) [GSK2286096]", "%Inh": 34}
{"molecule": "CC(=O)Nc1n[nH]c2ncc(-c3ccccc3)cc12", "note": "[SB-548492]", "%Inh": 40}
{"molecule": "COc1ccc(Nc2nccc(N3CCC(NC(=O)Nc4ccc5c(c4)OCO5)C3)n2)cc1", "note": "(stereo not drawn) [GSK1379745]", "%Inh": 18}
{"molecule": "CN1CCC(n2cnc(-c3ccc(F)cc3)c2-c2ccnc(NC3CCNCC3)n2)CC1", "note": "[SB-229482]", "%Inh": 71}
{"tested_on": "T2, JNK2", "T2 construct": "gene MAPK9", "conditions": "concentration: 1 μM, replicates: in singlicate; n = 1", "units": {"%Inh": "%"}}
{"molecule": "COc1cc2ncnc(Nc3ccc(OCc4ccccc4Br)c(Cl)c3)c2cc1OC.Cl", "note": "[GI261590]", "%Inh": 10}
{"molecule": "CSc1nn2c(=O)cc(N3CCOCC3)nc2n1Cc1cccc(Cl)c1Cl", "note": "[GSK2347225]", "%Inh": 26}
{"molecule": "Fc1cccc(COc2ccc(Nc3ncnc4sc(-c5ccc[nH]5)cc34)cc2Cl)c1", "note": "[GW707818]", "%Inh": 15}
{"molecule": "Cl.O=S(=O)(c1cccc(F)c1)c1ccc(Nc2ncnc3cc(Br)sc23)cc1Cl", "note": "[GSK306886]", "%Inh": 7}
{"molecule": "CN1c2ccc(-c3ccc(C(=O)NCCO)cc3)cc2-c2[nH]ncc2S1(=O)=O", "%Inh": 1}
{"molecule": "Nc1nc(-c2ccc3c(N)n[nH]c3c2)cc(N2CCCCC2)n1", "note": "[GSK2228768]", "%Inh": 11}
{"molecule": "Cn1ccc2ncnc(Oc3ccc(NC(=O)Nc4cccnc4)c(Cl)c3)c21", "%Inh": 0}
{"molecule": "Clc1cc(Nc2ncnc3cc[nH]c23)ccc1OCc1ccccn1", "%Inh": 40}
{"molecule": "Cl.Cl.c1ccc(-c2cc3ccncc3cc2OC2CCNCC2)cc1", "note": "[GSK1122999]", "%Inh": 15}
{"molecule": "Fc1ccc(Nc2nccc(-c3c(-c4ccc(Cl)cc4)nn4ncccc34)n2)cc1F", "note": "[GW829058]", "%Inh": 63}
{"molecule": "C[C@H]1CC[C@@H](C(=O)Nc2ccccc2)CN1c1cc(-c2ccc3c(N)n[nH]c3c2)nc(N)n1", "note": "[GSK2283293]", "%Inh": 25}
{"molecule": "FC(F)(F)c1cc(Nc2nccc(-c3c(-c4ccc(Cl)cc4)nn4ncccc34)n2)ccc1Cl", "note": "[GW829351]", "%Inh": 58}
{"molecule": "FC(F)(F)c1ccc(-c2cc(-c3c[nH]nc3-c3ccccn3)ccn2)cc1", "note": "[GW599550]", "%Inh": 5}
{"molecule": "Nc1nc(-c2cccnc2)c(-c2ccnc3ccccc23)s1", "note": "[GW684083]", "%Inh": 29}
{"molecule": "Cl.c1ccc(Cn2ncc3cc(Nc4ncnc5ccccc45)ccc32)cc1", "note": "[GW273749]", "%Inh": 5}
{"molecule": "O=C(NCCCN1CCCC1=O)c1cnc(NCc2cc(Cl)ccc2Cl)nc1NC1CCNCC1", "%Inh": 0}
{"molecule": "Cc1ccc(O)cc1Nc1cc(C(F)(F)F)nc2ccc(-c3ccncc3)cc12", "note": "[GW630823]", "%Inh": 0}
{"molecule": "C[C@@H]1CCN(C(=O)CO)C[C@@H]1N(C)c1ncnc2[nH]ccc12", "%Inh": 0}
{"molecule": "COc1ccc(NC(=O)Nc2ccc(C)c(-c3ccc(C(=O)Nc4ccncc4)cc3)c2)cc1", "note": "[GSK1398475]", "%Inh": 4}
{"molecule": "O=c1cc(N2CCOCC2)nc2n(Cc3cccc(Cl)c3)ccn12", "note": "[GSK2296823]", "%Inh": 12}
{"molecule": "CC(C)N1CCC(n2cnc(-c3ccc(F)cc3)c2-c2ccnc(N)n2)CC1", "note": "[SB-223132]", "%Inh": 12}
{"molecule": "Clc1cccc(-c2nc(Nc3ccncc3)c3ccccc3n2)c1", "note": "[GW873004]", "%Inh": 0}
{"molecule": "COC(=O)c1c(-c2ccccc2)c2cc(Cl)ccc2c(=O)n1Cc1ccc(S(C)(=O)=O)cc1", "%Inh": 99.5}
{"molecule": "Oc1ccc2ncnc(Nc3ccc(OCc4ccccc4)cc3)c2c1", "note": "[GI262866]", "%Inh": 0}
{"molecule": "COc1cc2c(Nc3cccc(NC(=O)c4ccccc4)c3)ncnc2cc1OCCCN1CCOCC1", "note": "[GSK223810]", "%Inh": 58}
{"molecule": "CCc1nc(-c2cccc(C)c2)c(-c2ccnc(NC(=O)c3ccccc3)c2)s1", "%Inh": 79}
{"molecule": "Clc1ccc(-c2cc(-c3c[nH]nc3-c3ccccn3)ccn2)cc1", "note": "[GW681251]", "%Inh": 30}
{"molecule": "Nc1nc(-c2ccc3c(N)n[nH]c3c2)cc(N2CCC[C@@H](C(=O)Nc3ccccc3)C2)n1.O=C(O)C(F)(F)F.O=C(O)C(F)(F)F", "note": "[GSK2288359]", "%Inh": 0}
{"molecule": "CCn1c(-c2ccncc2)nc2cnccc21", "note": "[SB-735216]", "%Inh": 11}
{"molecule": "Cn1ccc2ncnc(Nc3ccc(Oc4cccc(Cl)c4)c(Cl)c3)c21", "%Inh": 0}
{"molecule": "Fc1ccc(-c2ncn(CCCNCc3ccccc3)c2-c2ccncc2)cc1", "%Inh": 48}
{"molecule": "CC(C)(C)OC(=O)NC1CCCN(c2cc(-c3ccc4c(N)n[nH]c4c3)nc(N)n2)C1", "note": "(stereo not drawn) [GSK2286096]", "%Inh": 21}
{"molecule": "CC(=O)Nc1n[nH]c2ncc(-c3ccccc3)cc12", "note": "[SB-548492]", "%Inh": 17}
{"molecule": "COc1ccc(Nc2nccc(N3CCC(NC(=O)Nc4ccc5c(c4)OCO5)C3)n2)cc1", "note": "(stereo not drawn) [GSK1379745]", "%Inh": 20}
{"molecule": "CN1CCC(n2cnc(-c3ccc(F)cc3)c2-c2ccnc(NC3CCNCC3)n2)CC1", "note": "[SB-229482]", "%Inh": 96}
